Data reported in the supplement of paper PMC10338343.
± gives the standard deviation.

system: EfPiwi piRISC loaded with L1MC piRNA (26 nt); assay: pre-steady-state target cleavage rate (min^-1); auxiliary factor: 500 nM Ephydatia muelleri Gtsf1; guide: L1MC piRNA 5'p-UAACUAAAUACUAUGCAAGCUGUAGG; MIWI and MILI are mouse PIWI proteins and EfPiwi is from a freshwater sponge; tags in brackets are library labels; higher = faster piRNA-guided slicing of the target
Summary of the method: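 In this Cleave-'n-Seq assay, uncleaved targets were sequenced and normalised to depth and to weakly complementary targets. They came from a transcribed, DNA-blocked target RNA library […] mixed with 1 nM active affinity-purified piRISC carrying one synthetic guide, with or without 500 nM GTSF1 partner protein, in HEPES–potassium acetate buffer at 33 °C for 0–8 or 0–960 min. After three trials were pooled and k3 was capped at 0.0001 min^-1, the pre-steady-state cleavage rate was obtained from a burst-and-steady-state fit.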

| Sequence | pre-steady-state target cleavage rate |
| --- | --- |
| UCCUGGAACAGACUUGCAUAGUAUUUAGUUA | 0.0135 ± 0.0042 |
| UCCUGCUACAGGUUGCAUACUAUUUAGUUA | 0.00621 ± 0.0019 |
| UCCUGGAUGAGCUAUGCAUAGUAUUUAGUUA | 0.0256 ± 0.0076 |
| UCCUCGUACAGCUUGCAAAGUAUUUAGUUA | 0.143 ± 0.032 |
| UCCUGCUACAGCUUGCUUAGUAUUUAGUUA | 0.0201 ± 0.0068 |
| UCCUGCUACAGCUUGCAUAGUAUUCAGUUA | 0.00508 ± 0.0017 |
| UCCUGGUACAGCUUCAUAGUAUUUAGUUA | 0.0159 ± 0.0055 |
| UCCUGGAAGAGCAUGCAUAGUAUUUAGUUA | 0.0132 ± 0.004 |
| UCCUGGUACAGCUGCAUAGUAUUUAGUUA | 0.00843 ± 0.0034 |
| UCCUGGAUCAGCUUGCAUCGUAUUUAGUUA | 0.00918 ± 0.0028 |
| UCCUGGUAGAGCAUGCAUAGUAUUUAGUUA | 0.0134 ± 0.004 |
| UCCUGGAACAGGUUGCAUAGAAUUUAGUUA | 0.00258 ± 0.0014 |
| UCCUGGAUCAUGCUUGCAUAGUAUUUAGUUA | 0.0911 ± 0.025 |
| UCCUGGAUCAGCUAGCUUAGUAUUUAGUUA | 0.00676 ± 0.0036 |
| UCCUGCUACAGCGUUGCAUAGUAUUUAGUUA | 0.0103 ± 0.0024 |
| UCCUCCUACACCUUGCAUAGUAUUUAGUUA | 0.0762 ± 0.025 |
| UCCUCCUACAGCUUGGAUAGUAUUUUGUUA | 0.00565 ± 0.0022 |
| UCCUCCUAAGCUUGCAUAGUAUUUAGUUA | 0.0155 ± 0.0059 |
| UCCUGGAUGUCGAUGCAUAGUAUUUAAGUUA | 0.00522 ± 0.0045 |
| UCCUCCUACAGCUUGCAUAGUGAUUUAGUUA | 0.00415 ± 0.0025 |

| Sequence | pre-steady-state target cleavage rate |
| --- | --- |
| UCCUGGUACACCUUGCUUAGUAUUUAGUUA | 0.00384 ± 0.0027 |
| UCCUGCUACAGCCUGCAUAGUAUUUAGUUA | 0.01 ± 0.0029 |
| UCCUGGAACAGCUUGCAUAGUAUUUAGUUU [g2:g23:cont:t1U] | 0.0156 ± 0.0055 |
| UCCUGCUACAGCUUGCAUAGUAUUUAGUGA | 0.00567 ± 0.0019 |
| UCCUGCUACAGCUGCAUAGUAUUUAGUUA | 0.0102 ± 0.0026 |
| UCCUGCUACAGCCUUGCAUAGUAUUUAGUUA | 0.0116 ± 0.0041 |
| UCCUGCUACAGCUUGCAUAGUAUAUAGUUA | 0.00448 ± 0.0019 |
| UCCUGCUACUAGCUUGCAUAGUAUUUAGUUA | 0.00699 ± 0.0025 |
| UCCUGGAACAGCUUGCAUAGUAUUUAAGUUA | 0.0138 ± 0.0052 |
| UCCUGGUACAGCUAGCAUAGUAUUUAGUUA | 0.0085 ± 0.0027 |
| UCCUGGAUGUGCUUGCAUAGUACUUUAGUUA | 0.0126 ± 0.0061 |
| UCCUGGAUGUCGAAGCAUAGUAUUUAGUUA [g2:g16:cont:t1A] | 0.00352 ± 0.002 |
| UCCUGGAUGUCCUUGCCUAGUAUUUAGUUA | 0.00345 ± 0.002 |
| UCCUGCUACUGCUAGCAUAGUAUUUAGUUA | 0.0129 ± 0.0034 |
| UCCUGGAUGAGACUUGCAUAGUAUUUAGUUA | 0.00434 ± 0.003 |
| UCCUGGAUCAGCAUGCAUAGUAUUUAGUUA | 0.12 ± 0.026 |
| UCCUGCUACAGCUAGCUUAGUAUUUAGUUA | 0.00973 ± 0.0029 |
| UCCUCCUACAGCUUGCAUACUAUUUAGUUA | 0.00904 ± 0.0032 |
| UCCUGCAACAGCUUGCAUAGUAUAUAGUUA | 0.00844 ± 0.0024 |
| UCCUCCUACAGCUAGCAUAGUAUUAAGUUA | 0.00633 ± 0.0029 |
